This is an account of results in PubChem BioAssay (Tox21).

A number with no mark means an inactive call. Calls follow the shape of the full dose curve.
% is scaled to controls: 0 for no effect and ±100 for the full control effect.

Chain of Acetylcholinesterase (Homo sapiens) (P22303 whole entry, looked up): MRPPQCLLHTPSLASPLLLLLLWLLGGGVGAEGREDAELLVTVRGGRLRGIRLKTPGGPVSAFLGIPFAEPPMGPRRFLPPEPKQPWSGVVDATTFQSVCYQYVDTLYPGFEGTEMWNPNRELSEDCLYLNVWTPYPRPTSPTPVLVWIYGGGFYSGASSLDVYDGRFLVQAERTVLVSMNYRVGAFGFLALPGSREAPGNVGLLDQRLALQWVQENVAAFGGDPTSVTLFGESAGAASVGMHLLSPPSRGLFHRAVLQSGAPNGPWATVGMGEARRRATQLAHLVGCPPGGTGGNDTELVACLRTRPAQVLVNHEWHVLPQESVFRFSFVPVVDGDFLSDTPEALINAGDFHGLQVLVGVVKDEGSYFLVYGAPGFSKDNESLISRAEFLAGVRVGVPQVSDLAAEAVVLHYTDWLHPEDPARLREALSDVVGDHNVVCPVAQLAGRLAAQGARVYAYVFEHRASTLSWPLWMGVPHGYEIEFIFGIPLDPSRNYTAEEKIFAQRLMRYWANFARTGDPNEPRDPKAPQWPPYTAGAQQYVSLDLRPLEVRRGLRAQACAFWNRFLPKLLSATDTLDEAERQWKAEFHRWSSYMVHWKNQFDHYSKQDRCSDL

The experiment concerns the target Acetylcholinesterase (Homo sapiens) (UniProt P22303). Briefly: Acetylcholinesterase (AChE) small molecule antagonists: enzyme-based qHTS assay with human liver microsomes (AID 1347399). Also: nearly all actives have a fitted effect of over 60% in size. To be noted: Potency: qHTS inhibition; outcome: qHTS inhibition; series mostly up to 115 µM; activity change, negative = inhibition: at the top concentration. The method in brief: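 Recombinant human AChE (50 mU/mL in the enzyme mix) and human liver microsomes (0.25 mg/mL final) were preincubated with compound and NADPH (0.25 mg/mL final) for 30 min at 37 C. Acetylthiocholine/DTNB was then added; thiocholine was read colorimetrically after 10 min at room temperature.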
On to `C/C=C(\C)C#N`, for which the “activity change, negative = inhibition” value is -1.68%. Under `CCOC(=O)CC(C)C` stands 1.02%; under `Nc1ncnc2c1ncn2[C@H]1CC[C@@H](CO)O1`, 1.72%; under `CCC(C)c1ccccc1` (stereo not given), 0.567%. Take `CCN(CC)c1ccc(C=O)cc1`: the “activity change, negative = inhibition” value is -0.023%. Under `CC1=CC[C@@]23C[C@@H]1C(C)(C)[C@@H]2CC[C@H]3C` stands -0.0718%. For `C=C(C)c1ccccc1`, the “activity change, negative = inhibition” value was -0.337%. With `CC(=O)NC(Cc1ccccc1)C(=O)O` (stereo not given), the “activity change, negative = inhibition” value was 0.84% [at 53 µM].

As to `O=C1CCCc2c1cc1ccc3cccc4ccc2c1c34`, the “activity change, negative = inhibition” value was -1.78%.

Take `CC(C(=O)O)c1ccc2c(c1)[nH]c1ccc(Cl)cc12` (stereo not given): the “activity change, negative = inhibition” value is 1.18% [at 53 µM].

On to `O=C(O)CCCc1ccccc1`, for which the “activity change, negative = inhibition” value is -1.39% [at 53 µM].

On to `CC(C)COC(=O)c1ccc(O)cc1`, for which the “activity change, negative = inhibition” value was 0.254%. Turning to `CCN(CC)C(=O)/C(C#N)=C/c1cc(O)c(O)c([N+](=O)[O-])c1`, the “activity change, negative = inhibition” value was 13.5% [at 53 µM].

Regarding `C1=COCCC1`, the “activity change, negative = inhibition” value was 1.11%. `CCOC(=O)c1ccccc1OC`: the “activity change, negative = inhibition” value was 0%.
